The text below walks through data of PubChem BioAssay AID778 (Sanford-Burnham Center for Chemical Genomics, 2007).

Screen size: about 96,000 compounds; about 20,000 (21%) were called active.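 The calls were made as follows: active = CYP2C19 inhibition above a set limit at 5 µM in the primary screen (cut at about 50% in these data); inactive = the rest.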 A selection follows. Non-standard residues stand in square brackets, D forms with d. Residues, ends and D or L forms follow the SMILES beside them. ξ: configuration not given here. ξV = CC(C)C(N)C(=O)O

As usually defined, the inhibition is the drop in the measured response relative to a control, in per cent.

The assay deals with Cytochrome P450 2C19 (Homo sapiens) (UniProt P33261). Nature of the assay: blockers of cytochrome P450 2C19 activity – biochemical, luminescence, ADME assay, primary screen (AID 778).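 Also: plate controls were negative control wells for no effect and 2.5 mM tranylcypromine positive control for full effect.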 Conditions: CYP2C19 Supersomes, luciferin-H EGE luminescence, 30 min; at 5 µM; hits give high values.
Cytochrome P450 2C19 (Homo sapiens), sequence (P33261 whole entry, looked up): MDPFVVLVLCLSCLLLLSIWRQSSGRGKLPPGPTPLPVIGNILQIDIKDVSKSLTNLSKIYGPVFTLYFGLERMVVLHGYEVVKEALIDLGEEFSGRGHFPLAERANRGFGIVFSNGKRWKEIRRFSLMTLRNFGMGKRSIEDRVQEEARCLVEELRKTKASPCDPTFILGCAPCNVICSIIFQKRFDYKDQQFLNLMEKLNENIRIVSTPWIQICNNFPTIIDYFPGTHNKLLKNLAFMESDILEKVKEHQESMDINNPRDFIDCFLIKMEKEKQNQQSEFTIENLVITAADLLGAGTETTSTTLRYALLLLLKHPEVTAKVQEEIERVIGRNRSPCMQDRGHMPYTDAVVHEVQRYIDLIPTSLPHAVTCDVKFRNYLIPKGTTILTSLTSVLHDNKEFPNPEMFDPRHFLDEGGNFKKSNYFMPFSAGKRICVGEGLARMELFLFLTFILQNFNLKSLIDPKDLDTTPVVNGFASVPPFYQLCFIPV
With `CC(=O)Nc1ccc(NC(=O)c2sc3nc4c(c(-c5ccc(C)cc5)c3c2N)CCC4)cc1`, the inhibition is -6.7% (inactive).
As for `O=C(CCN1C(=O)C2C3C=CC(C3)C2C1=O)Nc1ccccc1F` (configuration not stated), the inhibition is 56.5% (active).
Turning to `CCCCN(C)C(=O)c1ccc2c(c1)N(CC)C(=O)c1ccccc1S2(=O)=O`, the inhibition was 22.5% (inactive).
Take `CCCSC(=S)NC1CCS(=O)(=O)C1` (configuration not stated): the inhibition was 13.9% (inactive).
Take `Cc1ccc(-n2nc3c(c2NC(=O)c2ccc4c(c2)OCO4)CSC3)c(C)c1`: the inhibition is 3.6% (inactive).
As to `O=C1CN(c2nc(-c3ccccc3)c3cc(Br)ccc3n2)c2ccccc2N1`, the inhibition is -14.1% (inactive).
Consider `Cc1c(C=O)c2ccccn2c1C(=O)c1ccncc1`, for which the inhibition was 85.8% (active).
Regarding `O=C(Cc1ccc2c(c1)CCCC2)Nc1ccccc1Cl`, the inhibition is 27.1% (inactive).
Regarding `CCCC(=O)Nc1ccccc1N1CCN(C(=O)c2ccccc2)CC1`, the inhibition was 33% (inactive).
`CC/C(C)=N/Nc1nc2sc3c(c2c(=O)[nH]1)CC(C)(C)OC3`: the inhibition was 36.9% (inactive).
To `Cc1nc(C)c(C(=O)Nc2cccc(C)c2C)o1` belongs -14.2% (inactive); to `CCCOC(=O)Cc1c(O)c2ccccc2[nH]c1=O`, -12.3% (inactive); to `O=C(CSC1=Nc2ccccc2C2=NC(c3ccccc3)C(=O)N12)NCC1CCCO1` (configuration not stated), 29.1% (inactive).
To `CC(=O)N1CCc2cc(S(=O)(=O)Nc3ccccc3N3CCN(C)CC3)ccc21` belongs -2.4% (inactive); to `COc1cccc(C(=O)c2cc3ccc(O)cc3oc2=O)c1`, 83.3% (active); to `COCCNC(=O)CN(C(=O)CCC(=O)Nc1cc(C)on1)c1ccc(C)cc1C`, 11.8% (inactive).
Turning to `COC(=O)CSc1nnc(-c2cccnc2)o1`, the inhibition was 7.2% (inactive).
On to `COc1ccc(-c2nnc(SC(C)C#N)o2)cc1` (configuration not stated), for which the inhibition was 10.9% (inactive).
To `CC(NC(=O)c1cc(-c2ccccc2)on1)c1ccccc1` (configuration not stated) belongs 13% (inactive).
Take `Cn1c(-c2sc3cc(C(F)(F)F)cnc3c2-c2ccccc2)n[nH]c1=S`: the inhibition was 47.3% (inactive).
As to `O=C(Nc1ccccc1C(=O)N1CCOCC1)C1CCC(=O)N1C1CCCC1` (configuration not stated), the inhibition was -12.6% (inactive).
For the compound `CC1CC(C)CN(CC(=O)Nc2ccc(S(N)(=O)=O)cc2)C1` (configuration not stated), the inhibition is 4.7% (inactive).
As to `CC(C)(C)NC(=O)Cn1nnc(-c2ccccc2Cl)n1`, the inhibition was 45% (inactive).
Turning to `C=CCNC(=O)c1cc(-c2ccccc2O)on1`, the inhibition is 45.7% (inactive).
Take `Cc1noc(C)c1CSc1nnc2ccc3ccccc3n12`: the inhibition is 23.4% (inactive).
On to `O=C(NCC1CCCO1)C(C(=O)c1ccccc1)n1cc(Cl)ccc1=O` (configuration not stated), for which the inhibition is -6.7% (inactive).
Take `O=C(NCCc1ccccn1)c1cc(C(=O)C2CCCCC2)c[nH]1`: the inhibition is -1.5% (inactive).
The same measure for `Cc1cccc(N2CCN(C(c3ccccc3)c3nnnn3CC3CCCO3)CC2)c1C` (configuration not stated): 12.7% (inactive).
Take `CCS(=O)(=O)n1nc(-c2ccc(OC)cc2)nc1SC`: the inhibition is 46% (inactive).
In the case of `CCOc1nc(-c2ccc(OC)cc2)ccc1-c1noc(-c2cc(OC)c(OC)c(OC)c2)n1`, the inhibition was 8% (inactive).
In the case of `Cc1ccc(C(=O)CSc2nnc(Cn3nnc4ccccc43)n2C)cc1`, the inhibition is 13.9% (inactive).
With `Cc1nn(C(C)CC(=O)O)c(C)c1C` (configuration not stated), the inhibition is 6.7% (inactive).
On to `NC(=O)C1(N2CCCCC2)CCN(C2CC(=O)N(Cc3ccc(N4CCCC4=O)cc3)C2=O)CC1` (configuration not stated), for which the inhibition was 22.1% (inactive).
`O=C(Nc1nc(-c2ccc3c(c2)OCO3)cs1)c1ccncc1`: the inhibition was 63.2% (active).
To `CSCCC(Nc1nc2ccccc2s1)C(=O)O` (configuration not stated) belongs 12.6% (inactive).
In the case of `O=C(CCc1ccc(S(=O)(=O)NC2CCCCC2)cc1)NCc1ccccc1`, the inhibition was 63.1% (active).
To `O=c1c2[nH]c3ccc(Cl)cc3c2ncn1Cc1ccccn1` belongs 10.9% (inactive); to `CCCn1c(=NC(C)=O)c(C(=O)OCC)cc2c(=O)n3ccccc3nc21`, -6.3% (inactive); to `CCOC(=O)C1=C(C)NC(C)=C(C(=O)OCC)C1c1ccccn1`, 50.3% (active).
For the compound `O=C(Nc1cnn(Cc2ccc(Cl)cc2)c1)C1CCCC1`, the inhibition is 84.8% (active).
Take `O=P(O)(CN1CCCCC1)CN1CCCCC1`: the inhibition was -0.9% (inactive).
With `CSc1ccc(/C=N\NC(=O)COc2ccc(Cl)cc2Br)cc1`, the inhibition was 76.4% (active).
In the case of `CC(Oc1ccc(-c2ccccc2)c(F)c1)c1ccn(S(=O)(=O)c2cccc3ccccc23)n1` (configuration not stated), the inhibition is 25% (inactive).
With `O=C(Nc1nccs1)C1CCCN1S(=O)(=O)c1cccc2cccnc12` (configuration not stated), the inhibition was 54.2% (active).
To `Cc1ccccc1OC/C(O)=C(\C#N)c1nc2ccccc2[nH]1` belongs 38.3% (inactive); to `CCCCNc1ccc(C(=O)Nc2cccc(C)n2)cc1[N+](=O)[O-]`, -3% (inactive).
Take `O=c1[nH][nH]c(=O)c2cc(N3CCCC3)ccc12`: the inhibition was 0.9% (inactive).
For `CCOc1ccc(NC(=O)CCC(=O)n2nc(C)cc2C)cc1`, the inhibition is -8.5% (inactive).
As for `COc1cccc(-c2cnc(OC(C)(C)C)nc2OC(C)(C)C)c1`, the inhibition is 9.2% (inactive).
As for `CCN(Cc1ccccc1)C(=O)CSc1nc(C)cc2c1C(=O)OC2`, the inhibition is 72.3% (active).
As for `COc1ccc(Nc2nc(Cl)nc(NCc3ccco3)n2)cc1`, the inhibition was 4% (inactive).
In the case of `COc1ccc(OC)c(C(=O)c2coc3ccc(OC)cc23)c1`, the inhibition was 89.7% (active).
For `Cc1c(NC(=O)C(C)OC(=O)c2cc3c4ccccc4n(C)c3s2)c(=O)n(-c2ccccc2)n1C` (configuration not stated), the inhibition is 3.3% (inactive).
To `COc1ccccc1-c1nc(C(F)(F)F)c(OC)o1` belongs -4.3% (inactive); to `CCSc1nnc(NC(=O)c2ccc(C)cc2)s1`, 25.5% (inactive); to `C/C(=C\C(=O)c1ccccc1)Nc1cccc(O)c1`, 10.3% (inactive).
Turning to `COc1ccc(-c2nnn(CC(=O)N(CCO)C(C(=O)NC3CCCC3)c3ccc(F)cc3)n2)cc1` (configuration not stated), the inhibition was 7.8% (inactive).
On to `FC(F)(F)COc1nc(N2CCCCC2)nc(N2CCNCC2)n1`, for which the inhibition is -9.3% (inactive).
To `CCCCNC(=S)NNC(=O)c1cc(C)on1` belongs 26.1% (inactive); to `CCCOC(=O)C1=C(C)NC2=C(C(=O)C(C(=O)OC)C(C)C2)C1c1ccc(N(C)C)cc1` (configuration not stated), 3.6% (inactive); to `Cc1ccc(-n2c(Cc3cccs3)nnc2SCC(=O)OC(C)C)cc1`, 98.1% (active).
Take `COCCn1c(C)cc(C(=O)CSc2ncnc3sc4c(c23)CCC4)c1C`: the inhibition was 57.5% (active).
Regarding `OC1CN=C2Sc3ccccc3N2C1` (configuration not stated), the inhibition is -7.4% (inactive).
On to `O=C1CCCC2=C1C(c1ccccc1)n1c(s/c(=C/c3cccc(F)c3)c1=O)=N2` (configuration not stated), for which the inhibition is 34.6% (inactive).
As for `CC(C)CCOc1ccc(C(=O)C[N+]2(C)CCOCC2)cc1`, the inhibition was 12% (inactive).
As to `O=C(CSc1nnc(-c2cccs2)n1Cc1ccco1)c1ccc2c(c1)OCO2`, the inhibition is 51% (active).
To `COC(=O)C1=C(Nc2ccc(OC)cc2)C=C(C)C(C(=O)OC)C1c1ccc(C)cc1` (configuration not stated) belongs 33.3% (inactive); to `COc1ccccc1CNC(=O)c1ccc(SC)cc1OC`, 78.9% (active); to `Cc1ccc(CNC(=O)CCNC(=O)Cn2ccc3ccccc3c2=O)cc1`, 17.4% (inactive).
`CCOc1ccc(/C(O)=C2/C(=O)C(=O)N(Cc3cccnc3)C2c2ccc(N(C)C)cc2)c(C)c1` (configuration not stated): the inhibition is 3.8% (inactive).
The same measure for `CCN(CCCNC(=O)C1CCN(S(=O)(=O)c2cnc[nH]2)CC1)c1ccccc1`: 70.9% (active); for `Cc1cc(C(=O)N2CCN(c3ccccn3)CC2)c(C)o1`: 56.8% (active).
The same measure for `O=C(O)C1CC=C(Cl)CC1C(=O)NCc1ccccc1` (configuration not stated): 2.3% (inactive); for `Cn1c(=O)c2c(nc(N3CCCCCC3)n2CC(=O)c2ccc(Br)cc2)n(C)c1=O`: 0.8% (inactive); for `Cc1ccc(C(=O)N(CN2CCCC2=O)c2ccc(F)cc2)cc1`: -14.3% (inactive).
In the case of `COc1ccc(NC(=O)c2sccc2SCC#N)cc1`, the inhibition was 24.1% (inactive).
For `COc1ccc(CCNC(=O)CN2CCC(n3nnc4cc(F)ccc43)CC2)cc1OC`, the inhibition was 22.7% (inactive).
Regarding `CCCCN(C)Cc1c(C)[nH]c2ccc(Cl)cc2c1=O`, the inhibition was -11.4% (inactive).
On to `Fc1ccc(-c2ccc(-c3nn4c(-c5ccco5)nnc4s3)o2)cc1`, for which the inhibition is 47.8% (inactive).
Take `C=CCNc1nc(N)c(C(=C(C#N)C#N)c2ccccc2)s1`: the inhibition is 21.5% (inactive).
Take `COc1ccccc1N(C)S(=O)(=O)c1ccc(C(=O)N2CCC(C(N)=O)CC2)cc1`: the inhibition is 8.7% (inactive).
For `COc1ccc(-c2cn(-c3ccc(C)cc3)c(=O)n2CC(=O)Nc2ccc(OC)c(OC)c2)cc1`, the inhibition is 16.2% (inactive).
The same measure for `O=S1(=O)C=C(SCCN2CCCC2)c2ccccc21`: 28.3% (inactive); for `CCCn1nc2cc(C(=O)NCc3ccccc3)ccc2c1OCC`: 2.2% (inactive).
As for `Cc1ccc(Cn2c(C)nc3c(c2=O)c2nc4ccccc4nc2n3Cc2ccco2)cc1`, the inhibition is 28% (inactive).
As to `O=C(COC(=O)c1ccccc1C(=O)c1ccccc1)c1ccco1`, the inhibition was 84.4% (active).
Consider `CCOC(=O)C(Sc1ncc(C#N)c(N)n1)C(C)C` (configuration not stated), for which the inhibition is 52.1% (active).
`CC(C)(C)c1cc(CN2CCN(CCC#N)CC2)cc(C(C)(C)C)c1O`: the inhibition is -2.1% (inactive).
On to `CC1(C)CC(=O)C(C2=NC(C)(C)Cc3ccccc32)=C(O)C1`, for which the inhibition is 13.7% (inactive).
Turning to `CCOC(=O)c1sc(NC(=O)CSc2ncccn2)c(C#N)c1C`, the inhibition is 6.5% (inactive).
To `O=C(NCc1ccco1)c1cnn2c(C(F)(F)F)cc(-c3ccco3)nc12` belongs 20.3% (inactive).
Regarding `CCCc1cc(-c2n[nH]c(=S)n2Cc2ccccc2)cs1`, the inhibition is 5.4% (inactive).
The same measure for `Cc1ccc(-c2nn(-c3ccccc3)cc2CN(Cc2ccccc2)C(=O)CCC(=O)O)o1`: 23.4% (inactive).
For the compound `CC(=O)N1CC2(C)CN(C(C)=O)CC(C)(C1)C2=O`, the inhibition was 79.3% (active).
Regarding `Cc1cc(C)c(NC(=O)CS(=O)CC(=O)Nc2cccnc2)c(C)c1` (configuration not stated), the inhibition was 13.1% (inactive).
As for `CSC1=N/C(=C\C=C\c2cccs2)C(=O)S1`, the inhibition was -11% (inactive).
Turning to `CC(=O)NC(C(=O)NCC(N)=O)C(C)C` (configuration not stated) (Ac-[ξV]-Gly-NH2), the inhibition is -4% (inactive).
